Reference: PubChem BioAssay

These compounds were tested against Torsin-1A (Homo sapiens) (UniProt O14656) (assay: TOR1A wild-type binding on microarray – cell lysate, small-molecule microarray, lysate, 635/667 nm, primary screen (AID 1149)). Settings: COS7 hTOR1A-WT lysate, 635 nm fluorescence, higher = more signal.
Torsin-1A (Homo sapiens), sequence (O14656 whole entry, looked up): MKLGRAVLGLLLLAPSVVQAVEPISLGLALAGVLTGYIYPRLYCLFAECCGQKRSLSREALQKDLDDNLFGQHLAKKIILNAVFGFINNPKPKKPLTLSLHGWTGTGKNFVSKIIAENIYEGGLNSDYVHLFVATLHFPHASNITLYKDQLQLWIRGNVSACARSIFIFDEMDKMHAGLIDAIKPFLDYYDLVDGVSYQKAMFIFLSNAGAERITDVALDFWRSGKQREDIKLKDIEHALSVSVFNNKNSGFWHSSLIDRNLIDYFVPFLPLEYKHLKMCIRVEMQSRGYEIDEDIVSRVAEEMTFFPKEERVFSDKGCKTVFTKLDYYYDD
`CN1C2C=C(c3ccc(CO)cc3)C(C3C(=O)N(C(N)=O)C(=O)C32)C1C1CC1` (stereo unspecified) was tested, and the composite z-score was 0.0973. With `COc1cc(Cc2cc3c(c(CCc4ccccc4)n2)[Si](C(C)C)(C(C)C)O[C@H]3c2ccccc2)cc(OC)c1OC` the composite z-score was 0.707. `C=CCOC(=O)[C@H]1[C@@H]2C(=O)O[C@@H](c3ccccc3)[C@@H](c3ccccc3)N2[C@@H](c2ccc(OCCOC(=O)[C@@H]3C[C@@H]4C(=O)N[C@@H](Cc5ccccc5)C(=O)N4[C@@H]3c3ccc(O)cc3)cc2)[C@]12C(=O)Nc1ccc(I)cc12` was tested, and the composite z-score was -0.305. `CCOC(=O)C1=CC[C@@H](c2ccccc2)N(S(=O)(=O)c2ccc(C)cc2)[C@@H]1C#N` showed a composite z-score of 0.0512. `C=CC[C@]1(C(N)=O)N=C(c2ccc(OCCCO)cc2)O[C@H]1c1ccccc1N=[N+]=[N-]` gave a composite z-score of 0.534. `COc1ccc(CCNC(=O)[C@@H]2c3ccccc3C(=O)N(Cc3cc(F)cc(C(F)(F)F)c3)[C@H]2c2ccc(CO)cc2)cc1` gave a composite z-score of 0.642. Work on `CC(C)C[C@@H]1NC(=O)[C@@H]2C[C@H](C(=O)NCCCCCNC(=O)CS)[C@H](c3ccc(O)cc3)N2C1=O` yielded a composite z-score of 1.87. With `C=CCNC(=O)[C@@H]1[C@H]2C(=O)O[C@H](c3ccccc3)[C@H](c3ccccc3)N2[C@H](c2ccc(OCCO)cc2)[C@@]12C(=O)N(C(=O)OCCOC)c1ccccc12` the composite z-score was 0.72. `CCCCC(=C=CC[C@@H](O)c1ccccc1OCCO)C[C@@H](O)c1ccccn1` showed a composite z-score of -0.245. For `O=C1O[C@@H](c2ccccc2)[C@@H](c2ccccc2)N2[C@@H](c3ccccc3OCCO)[C@]3(C(=O)Nc4ccc(C#CC5(O)CCCCCC5)cc43)[C@@H](C(=O)N3CCCCCCC3)[C@H]12`, the composite z-score was 3.29. Work on `CCCCC(=C=CC[C@H](O)c1ccccc1OCCO)CCO` yielded a composite z-score of -0.309. `C=CCNC(=O)[C@@H]1[C@H]2C(=O)O[C@H](c3ccccc3)[C@H](c3ccccc3)N2[C@H](c2ccc(OCCO)cc2)[C@@]12C(=O)Nc1ccc(C#CC3=CCCCC3)cc12` was tested, and the composite z-score was 0.707. In the case of `COCCOC(=O)N1C(=O)[C@@]2(c3cc(C#CCCO)ccc31)[C@H](c1ccc(O)cc1)N1[C@H](c3ccccc3)[C@H](c3ccccc3)OC(=O)[C@H]1[C@@H]2C(=O)NC[C@H](O)c1ccccc1`, the composite z-score was 0.127. Work on `[N-]=[N+]=Nc1ccccc1C[C@]1(C(=O)N2CCCCC2)N=C(c2ccc(OCCCO)cc2)O[C@H]1c1ccccc1` yielded a composite z-score of 0.351. For `COc1c(C)cc(-c2nc(-c3ccccc3)c3c(c2C)CO[Si]3(C(C)C)C(C)C)cc1C`, the composite z-score was -0.0284. `CC(C)N1CC=CC23O[C@@H]4/C=C\CCCOC(=O)C4[C@H]2C(=O)N(C(C)CO)[C@@H]3C1=O` (stereo partly specified) was tested, and the composite z-score was -2.23. In the case of `COC(=O)C1(CC(C)C)C=C2C(=C(C)C(=O)C2C)CN1` (stereo unspecified), the composite z-score was 0.0384. `COCCCNC(=O)[C@@]1(Cc2ccccc2I)c2ccccc2C(=O)N(C2CCCCC2)[C@H]1c1ccc(CO)cc1` showed a composite z-score of -0.0751. With `O=C/C=C/c1ccc(-c2ccccc2)cc1` the composite z-score was -0.0497. Compound `COC(=O)C(CC#Cc1ccc2c(c1)[C@]1(C(=O)N2)[C@H](C(=O)N2CCN(c3ncccn3)CC2)[C@H]2C(=O)O[C@H](c3ccccc3)[C@H](c3ccccc3)N2[C@@H]1c1ccc(O)cc1)C(=O)OC` has a composite z-score of 0.662. `COc1ccc([Si](C)(C)[C@H]2[C@H](CC(=O)N3CCC[C@H]3CO)O[C@@]3(C(=O)N(C)c4ccccc43)[C@@H]2C)cc1` was tested, and the composite z-score was 1.52. `CCCC=C(CCC)[C@@H](NC(=O)c1ccc(C(=O)OC)cc1)c1ccc(C(=O)OC)cc1` gave a composite z-score of -0.266. `Cc1ccc(S(=O)(=O)N2[C@@H](c3ccccc3)C(C(=O)O)=CC[C@H]2c2ccc(F)cc2)cc1` showed a composite z-score of 1.33. In the case of `C=C(C(=O)CC[C@@H](OC(=O)c1ccccc1-c1ccccc1C(=O)O)c1cccc(OCCO)c1)C(C)C`, the composite z-score was 2.85. In the case of `COC(=O)c1c2oc(c1C(=O)OC)C(=O)N[C@H](Cc1ccccc1)Cn1cc(nn1)C1(CCCCC1)NC(=O)N[C@H](CO)CC2`, the composite z-score was 0.3. `C=CCNC(=O)[C@@H]1[C@H]2C(=O)O[C@H](c3ccccc3)[C@H](c3ccccc3)N2[C@H](c2ccc(O)cc2)[C@@]12C(=O)Nc1ccc(C#CC3=CCCCC3)cc12` was tested, and the composite z-score was 0.857. `CC(C)(C)OC(=O)CC[C@]1(C(=O)N2CCOCC2)COC(c2ccc(OCCCO)cc2)=N1` was tested, and the composite z-score was 0.701. Compound `C=CC[C@]1(C(=O)NCC(O)CO)N=C(c2ccc(OCCCO)cc2)O[C@H]1c1ccccc1CN=[N+]=[N-]` (stereo partly specified) has a composite z-score of 0.598. `CCOC(=O)C1=CCC(c2cccn2C(=O)OC(C)(C)C)N(S(=O)(=O)c2ccc(C)cc2)C1` (stereo unspecified) was tested, and the composite z-score was 0.0444. Work on `COc1cc(Cc2cc3c(c(-c4ccccc4)n2)[Si](C(C)C)(C(C)C)OC3)cc(OC)c1OC` yielded a composite z-score of -0.226. `COCCCNC(=O)[C@@]1(Cc2ccccc2I)c2ccccc2C(=O)N(Cc2ccccc2C(F)(F)F)[C@H]1c1ccc(CO)cc1` gave a composite z-score of 0.0167. Work on `COc1ccc(CCNC(=O)[C@@H]2c3ccccc3C(=O)N(C(C)C)[C@H]2c2ccc(CO)cc2)cc1` yielded a composite z-score of 0.123. `Cc1ccc(N2C(=O)c3ccccc3[C@@H](C(=O)NCCN3CCOCC3)[C@@H]2c2ccc(CO)cc2)nc1` was tested, and the composite z-score was -2.75. `COc1cc2c(cc1O)C(C)N(Cc1sc3ccccc3c1Cl)CC2` (stereo unspecified) gave a composite z-score of -1.22. `CC(C)(C)OC(=O)CC[C@@]1(C(=O)N2CCOCC2)N=C(c2ccc(OCCCO)cc2)O[C@@H]1c1ccccc1CN=[N+]=[N-]` gave a composite z-score of 0.401. `CC[C@@H](O[Si](C#C[Si](C(C)C)(C(C)C)C(C)C)(C(C)C)C(C)C)c1cn([C@H](C)c2ccccc2)nn1` showed a composite z-score of 0.398.
